In all, about 340,000 compounds went through this assay and about 1,400 (0.41%) were called active.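 Rule for the calls: active = response above a set limit, near 3 SD of response in nonfluorescent compounds (cut at about 42% in these data); inactive = the rest.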 This excerpt belongs to a sample that is enriched for actives.

The target of this assay is Beta-2 adrenergic receptor (Homo sapiens) (UniProt P07550). The experiment in a line: agonist-induced loss of surface beta2AR – cell-based, FAP fluorogen, flow cytometry, primary screen (AID 504454). As to conditions: Am2.2-beta2AR cells, FAP receptor internalization, hits give high values, concentration not given here. (In flow cytometry, cells or beads pass a laser one at a time.)
Sequence of Beta-2 adrenergic receptor (Homo sapiens) (P07550 whole entry, looked up): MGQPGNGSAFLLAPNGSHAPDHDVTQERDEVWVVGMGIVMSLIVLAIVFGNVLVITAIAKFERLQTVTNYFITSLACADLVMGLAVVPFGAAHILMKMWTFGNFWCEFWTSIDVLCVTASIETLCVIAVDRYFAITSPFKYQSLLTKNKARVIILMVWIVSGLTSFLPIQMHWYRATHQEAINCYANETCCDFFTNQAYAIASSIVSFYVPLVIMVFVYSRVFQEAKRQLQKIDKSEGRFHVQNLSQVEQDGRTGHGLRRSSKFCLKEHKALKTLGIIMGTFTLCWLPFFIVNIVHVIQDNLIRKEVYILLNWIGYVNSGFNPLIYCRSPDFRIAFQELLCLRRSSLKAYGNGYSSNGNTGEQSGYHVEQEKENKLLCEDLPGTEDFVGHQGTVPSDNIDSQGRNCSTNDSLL
On to `CC(C)CCN(C(=O)c1csnn1)C(C(=O)NC1CCCC1)c1ccccc1` (stereo not drawn), for which the response is 7.85% (inactive). In the case of `CC(NC(=O)c1ccccc1C(=O)O)c1ccc(-n2ccnc2)cc1` (stereo not drawn), the response is -8.08% (inactive). On to `O=S(=O)(NCCSc1ccccn1)c1ccc(Cl)cc1`, for which the response is -2.74% (inactive).

Consider `O=C1C(=O)N(CC2COc3ccccc3O2)c2ccccc21` (stereo not drawn), for which the response is 45.6% (active).

With `NC(=O)C1CCN(C(=O)/C(=C/c2ccco2)NC(=O)c2ccccc2)CC1`, the response was 1.8% (inactive). `COc1ccc(C2=Nn3c(nnc3-c3ccccc3OC)SC2)cc1OC1CCCC1`: the response is 29.8% (inactive). For `CC1=C(C)CC(C(=O)NNC(=O)c2csc3c2CCC(C(C)(C)C)C3)C(C(=O)O)C1` (stereo not drawn), the response is 61% (active). With `COC(=O)N/N=C/c1cn(CCCOc2ccc(C)cc2)c2ccccc12`, the response is 105% (active). With `CCC(c1nnc(SCC(=O)NNC(=O)c2ccccc2)n1Cc1ccccc1)N(C)C` (stereo not drawn), the response is -7.18% (inactive). Consider `COc1ccc(CS(=O)/C(Cl)=C(/Cl)C(=O)Nc2ccc(OC)nc2)cc1` (stereo not drawn), for which the response is 52.3% (active). Turning to `Clc1cccc(-c2nc(NCC3CCCO3)c3ccccc3n2)c1` (stereo not drawn), the response was -5.27% (inactive). Then `Oc1ccccc1C1=NN(c2ccccc2)C(c2ccccc2)C1` (stereo not drawn), with 13.4% (inactive); and `Cc1nnc(SCC(=O)N/N=C/c2cn(-c3ccccc3)nc2-c2ccc(F)cc2)n1-c1ccccc1`, with 54.1% (active); and `COc1ccc2c(c1OC)C(=O)OC2Nc1nc(-c2ccccc2)cs1` (stereo not drawn), with 43.4% (active).

With `CCOC(=O)c1c(-c2ccccc2)oc2ccc(OCC(=O)NN)cc12`, the response is 27.5% (inactive). For `COc1cccc(NC(=O)c2ccc3c(SCC(=O)O)c4c(nc3c2)CCCC4)c1`, the response was 1.27% (inactive). Then `COc1ccc2c(c1OC)C(=O)N(c1ccc(O)cc1)C2`, with 5.16% (inactive); and `Cc1nc2ccccc2c(-c2ccccc2)c1C(=O)c1ccccc1`, with 105% (active). Then `O=C(NCCCn1ccnc1)Nc1ccc(Cl)cc1Cl`, with -0.95% (inactive); and `CCn1c(CNc2ccc(OC)cc2)nnc1SCC(=O)c1ccc(OC)cc1`, with 6.23% (inactive).

Consider `CC(=O)Nc1ccc(Nc2c([N+](=O)[O-])cc(S(C)(=O)=O)cc2[N+](=O)[O-])cc1`, for which the response was 2.64% (inactive). Then `COc1cc(C#Cc2ccc3cc(CCCO)oc(=O)c3c2)cc(OC)c1`, with 45.9% (active); and `COc1ccc(N2C(=O)CC(Sc3n[nH]c(-c4ccc(C)cc4)n3)C2=O)cc1` (stereo not drawn), with 1.89% (inactive). For the compound `c1ccc(CSc2ncnc3c2sc2nc(N4CCOCC4)c4c(c23)CCCC4)cc1`, the response was 10.1% (inactive). For the compound `CCc1ccccc1NC(=O)[C@@H]1CCC(=O)N1C1OC(=O)c2c1ccc(OC)c2OC` (stereo partly drawn), the response was 11.2% (inactive). Then `CCOC(=O)c1c(-c2ccccc2)oc2cc(Br)c(O)c(C=O)c12`, with 56.8% (active); and `C/C(CC1CC(C)(C)OC1=O)=N/Nc1nc(-c2ccccc2)cs1` (stereo not drawn), with 4.49% (inactive).

On to `Cc1cnc(C)c(N2CCN(C(=O)C3CCC(=O)N(CCc4cccc(F)c4)C3)CC2)n1` (stereo not drawn), for which the response was -4.11% (inactive). Turning to `COc1ccc(C2c3[nH]c4ccccc4c3CCN2CCCn2cccn2)cc1C` (stereo not drawn), the response was -1.99% (inactive). On to `COc1ccc(C[C@H]2CN3C(=NC[C@H]3C)N2CCNC(=O)CCC2CCCCC2)cc1`, for which the response was 8.82% (inactive).

In the case of `C#CCOCCOCCOCCNc1nc(N2CCN(C(=O)C([C@@H](C)O)n3cc([C@@H](N)CCCCN)nn3)CC2)nc(N2CCN(C(=O)[C@H](CCCCN)n3cc(CN)nn3)CC2)n1` (stereo partly drawn), the response is 1.85% (inactive). As to `O=C(Nc1ccc(Br)cc1)C1CCC(=O)N1Cc1ccccc1Cl` (stereo not drawn), the response was -2.28% (inactive). The value for `COCCN1C(=O)c2oc3c(C)cc(C)cc3c(=O)c2C1c1cccc(O)c1` (stereo not drawn) was 51.7% (active); that for `Cc1ccc(NC(=O)COc2ccc(/C=C3/NC(=O)NC3=O)cc2)cc1` was 7.62% (inactive).

As to `CCCCN(CCCC)CCCNC(=O)CN1C(=O)COc2ccc(S(=O)(=O)N3CCC(C)CC3)cc21`, the response was 7.21% (inactive).

With `Cc1ccc(N2C(=O)CC(N3CCSCC3)C2=O)c(C)c1` (stereo not drawn), the response was -0.71% (inactive). Then `CC(C)(CSc1nncn1/N=C/c1ccco1)NS(=O)(=O)c1ccc(Cl)cc1`, with 45.9% (active); and `CCOCCCNC(=O)c1c[nH]c2cc(C)ccc2c1=O`, with -5.06% (inactive); and `CCCCN=C1N/C(=C\c2ccco2)C(=O)N1c1ccccc1`, with 0.77% (inactive). Then `O=C(c1ccccc1)c1ccc2nc(N3CCCCC3)c3nncn3c2c1`, with -11.4% (inactive); and `O=C1C2C3C=CC(C4CC34)C2C(=O)N1/N=C/c1ccc(-c2ccccc2[N+](=O)[O-])o1` (stereo not drawn), with 42.1% (active). On to `Cc1nc2ccccc2c(C(=O)O)c1-c1ccccn1`, for which the response was 5.02% (inactive). In the case of `CCCOc1ccc(C2c3c(oc4cc(C)c(C)cc4c3=O)C(=O)N2CCCN2CCOCC2)cc1` (stereo not drawn), the response was -4.95% (inactive). With `CCOC(=O)c1cnc(SCC(=O)Nc2ccccc2C(=O)OC)nc1N`, the response is 2.55% (inactive).

Turning to `CC(C)OC(=O)CN1C(=O)C(=O)c2ccccc21`, the response is 7.48% (inactive). Then `CCOC(=O)c1c(-c2ccccc2)oc2cc(Br)c(O)cc12`, with -5.83% (inactive). Then `O=C(NC1=CC(=O)c2ccccc2C1=O)c1ccccc1`, with 84% (active). As for `CN(C)S(=O)(=O)Oc1ccccc1C(=O)Nc1ccccc1Cl`, the response is 1.66% (inactive). With `COc1cc(/C=C2\Oc3ccc(C#Cc4ccc(O)cc4)cc3C2=O)cc(OC)c1`, the response is -8.05% (inactive). Then `CCCCN(C(=O)c1ccc(OC(F)(F)F)cc1)c1c(N)n(CCC)c(=O)[nH]c1=O`, with 7.36% (inactive); and `COc1cc(/C=C2/C(=O)ON=C2C)ccc1OCc1ccccc1F`, with 88.8% (active); and `Brc1ccccc1CN1CCC(Cc2ccccc2)CC1`, with 4.82% (inactive). Then `O=C(N/C(=C/c1ccc(Cl)cc1)C(=O)N1CCCCC1)c1ccco1`, with 6.34% (inactive); and `CCCn1c(N)c(C(=O)CSc2nnc3n2CCCCC3)c(=O)[nH]c1=O`, with -3.04% (inactive). Then `O=C(Nc1ccccc1Cl)/C(Cl)=C(\Cl)S(=O)c1ccccc1` (stereo not drawn), with 56.9% (active). With `O=C(CN1C(=O)C2C3C=CC(C3)C2C1=O)NCC1COc2ccccc2O1` (stereo not drawn), the response was 1.48% (inactive). Then `CC(C)OC(=O)c1ccc(COc2ccc3ccc(=O)oc3c2)o1`, with -3.14% (inactive); and `Cc1snc(SCc2c(F)cccc2Cl)c1C#N`, with -7.91% (inactive); and `CC1=C(C)CC(C(=O)NNC(=O)c2ccccc2O)C(C(=O)O)C1` (stereo not drawn), with -13% (inactive). On to `Cc1ccccc1NC(=O)C(C)OC(=O)CCC(=O)N(CC(C)C)c1c(N)n(CC(C)C)c(=O)[nH]c1=O` (stereo not drawn), for which the response was -6.93% (inactive). The value for `O=C(COC(=O)CCc1c[nH]c(=O)[nH]1)Nc1ccccc1Cl` was -3.16% (inactive).

In the case of `Cc1ccc(NC(=O)COC(=O)C2C3CC4OC(=O)C2C4C3)cc1Cl` (stereo not drawn), the response is 5.53% (inactive).

Consider `COC(=O)c1[nH]c2ccccc2c1NC(=O)CN1CCCc2ccccc21`, for which the response was 6.44% (inactive).

Values taken from PubChem BioAssay AID504454 (NMMLSC, 2011).
